# Measurements taken from PubChem BioAssay AID2314 (National Center for Advancing Translational Sciences (NCATS), 2010).
# Screen size: about 300,000 compounds; about 37,000 (12%) were called active. No stated cut-off is given here; in the data, active means max response mostly above about 13% (no sharp cut-off); inactive means mostly below about 14%. This excerpt belongs to a sample that is enriched for actives.
# Test: Cycloheximide Counterscreen for Small Molecule Inhibitors of Shiga Toxin; further: read at 38.3 µM for the half of the compounds with a filed dose; 0% is about no effect
# Settings: cell reporter, cycloheximide protein synthesis inhibition counterscreen; hits give high values
row,SMILES,max response
1,CN(NC(=O)c1ccccc1F)c1nc(C(F)(F)F)nc2ccccc12,-3.39% (inactive)
2,CCOc1ccccc1Nc1nnc(SCc2ccc(C(=O)OC)o2)s1,-4.31% (inactive)
3,O=S(=O)(Cc1nnnn1-c1ccccc1)c1ccccc1,-0.262% (inactive)
4,Nc1nc(NCCCN2CCOCC2)nc(Nc2ccccc2)c1[N+](=O)[O-],-2.59% (inactive)
5,Cc1ccc2c(c1)N(CC(=O)N(Cc1ccccn1)Cc1ccco1)C(=O)C(C(C)C)O2 (centres undefined),8.51% (inactive)
6,Cc1cc(=O)oc2c3c(cc(OCC(=O)NCc4ccccn4)c12)OC(C)(C)CC3,-2.86% (inactive)
7,Cc1cccc(-n2c(=O)c3c(C)c(C)sc3n(CC(N)=O)c2=O)c1,-0.167% (inactive)
8,Cc1nc(CNS(=O)(=O)c2cccnc2)cs1,-2.9% (inactive)
9,CCN(CC)c1ccc(NC(=O)CN2CCN(c3ccccn3)CC2)cc1,-3.57% (inactive)
10,COc1ccccc1-n1ccnc1SCC(=O)NC(C)(C)C,-1.32% (inactive)
11,O=C(CSc1nc(O)c(Cc2ccccc2)c(=O)[nH]1)Nc1nc2c(s1)CCCC2,28% (active)
12,COCCOC1CCN(C(=O)c2ccc(OC)c(OC3CCN(C(C)C)CC3)c2)CC1,-2.04% (inactive)
13,Cc1nc(NC(=O)c2cccc(Cl)c2)sc1-c1csc(Nc2cccc(Cl)c2)n1,-1.16% (inactive)
14,Cc1ccc(O)c(CCc2ccccc2)n1,17.6% (active)
15,O=C(NCc1ccccc1)C1CCN(C(=O)Cc2ccccc2)CC1,-1.63% (inactive)
16,Cc1ccc(-c2nn(-c3cccc(F)c3)cc2CNCCc2ccncc2)o1,5.75% (inactive)
17,Cc1cc(C)c(S(=O)(=O)c2cc(F)ccc2C)c(=O)[nH]1,2.04% (inactive)
18,CC(=O)Nc1ccc(S(=O)(=O)Nc2nccc(/C=C/c3ccccc3F)n2)cc1,-1.75% (inactive)
19,Cc1nnsc1C(=O)NCc1c(F)cccc1Cl,8.44% (inactive)
20,CCCCCc1ccc(-c2ccc(C(=O)O)cc2)nc1,79.8% (active)

row,SMILES,max response
1,CC(C)CC[n+]1ccn(C2=C([O-])c3ccccc3C(=O)/C2=N\S(=O)(=O)c2ccccc2)c1,-1.98% (inactive)
2,CCN1CCN(c2nc(Nc3cc(OC)ccc3OC)nc(Nc3cc(OC)ccc3OC)n2)CC1,-2.31% (inactive)
3,Cc1cc2nc(-c3ccc(NC(=O)c4cccnc4)cc3)oc2cc1C,32.1% (active)
4,COc1cccc(C(=O)NNC(=O)c2cccc(F)c2)c1,26.6% (active)
5,Cc1ccc(NC(=O)C(=O)NCc2ccc(/C=N/NC(=O)c3c(C)nc4cc(C)ccn34)o2)cc1,6.74% (inactive)
6,Cc1n[nH]c(=O)n1-c1ccc(Oc2ccccc2)cc1,16.2% (active)
7,C=CCOC(=O)C1=C(C)NC(C)=C(C(=O)OCC=C)C1c1cccs1,63.9% (active)
8,O=C(NCCNc1ccccc1[N+](=O)[O-])c1ccccc1F,46.4% (active)
9,Brc1ccc(C2=NCCC(c3ccccc3)O2)cc1 (centres undefined),6.52% (inactive)
10,COc1ccc(Cc2nnc(NC(=O)c3cc(OC)c(OC)c(OC)c3)s2)cc1OC,-3.75% (inactive)
11,C=CCNc1ncnc2ccc(Br)cc12,-5.1% (inactive)
12,NS(=O)(=O)c1ccc(CCNC(=O)Nc2ccc(Cl)cc2)cc1,11% (inactive)
13,Cc1cc2ccccn2c1C(=O)c1cccc(F)c1,-1.02% (inactive)
14,CCCCCCSc1nsc(N)n1,23.1% (active)
15,CC1=C(C)CC(C(=O)NNC(=O)c2csc3c2CCC(C(C)(C)C)C3)C(C(=O)O)C1 (centres undefined),-0.879% (inactive)
16,O=C(CSCc1ccccc1)N1CCc2ccccc21,50.5% (active)
17,CC(=O)c1ccc(NC(=O)Nc2ccc([N+](=O)[O-])cc2C)cc1,-0.717% (inactive)
18,COc1ccc(-c2nnc(SC(=O)N3c4ccccc4Sc4ccccc43)o2)cc1,9.5% (inactive)
19,CC1CN(S(=O)(=O)c2ccc(C(=O)Nc3sccc3C(N)=O)cc2)CC(C)O1 (centres undefined),-0.296% (inactive)
20,COc1ccc(CCCc2nnc(SCc3nc4ccccc4c(=O)[nH]3)n2C)cc1,1.63% (inactive)

row,SMILES,max response
1,CC(NC(=O)CCC(=O)N1CCN(S(=O)(=O)c2ccc(Cl)cc2)CC1)c1ccccc1 (centres undefined),4.89% (inactive)
2,O=C(/C=C/c1ccco1)NC(=S)N1CCCCC1,25.7% (active)
3,COc1ccc(Cl)cc1C(=O)NNC(=S)NC(=O)/C=C/c1ccco1,0.62% (inactive)
4,CC(=O)N1CCN(CC(=O)Nc2ccc(C)c(F)c2)CC1,-6.08% (inactive)
5,O=S(=O)(c1ccc(Cl)cc1)N1CCCN(c2ccc(C(F)(F)F)cn2)CC1,-1.58% (inactive)
6,Cc1nc(N=C(N)N)nc2c(C)cccc12,3.71% (inactive)
7,Cc1nc(N2CCOCC2)sc1C(=O)NN,-3.93% (inactive)
8,Cc1ccc(NC(=O)CN2CCC(C(N)=O)CC2)cc1[N+](=O)[O-],15.7% (active)
9,Cc1cc(C)n(CCNS(=O)(=O)c2ccc(Cl)cc2)n1,-1.13% (inactive)
10,O=[N+]([O-])c1ccccc1/C=C/CN1CCCC(CO)C1 (centres undefined),-1.17% (inactive)
11,CCOC(=O)N1CCN(S(=O)(=O)c2ccc(OC)cc2)CC1,-1.81% (inactive)
12,CCOc1ccc(C(=O)Nc2cc(OC)ccc2OC)cc1,-3.82% (inactive)
13,O=C(COC(=O)Cn1cnc2ccccc21)Nc1cccc2c1C(=O)c1ccccc1C2=O,-4.76% (inactive)
14,CC1CCN(C(=O)c2ccc3c(c2)NC(=O)CN3)CC1,-6.43% (inactive)
15,COC(=O)Cc1csc(/N=C/c2c(O)n(-c3cccc(C(F)(F)F)c3)c(=O)c3ccccc23)n1,-0.585% (inactive)
16,Cc1cc(F)ccc1S(=O)(=O)N1CCCOC1CNC(=O)C(=O)NCCC1=CCCCC1 (centres undefined),-4.9% (inactive)
17,Cc1cccc(N2CCN(c3ccc(C(N)=O)cc3[N+](=O)[O-])CC2)c1C,-1.03% (inactive)
18,Cc1ccc(NS(=O)(=O)c2ccc(C(C)(C)C)cc2)cn1,-1.83% (inactive)
19,O=C(NC1CCN(C(=S)Nc2ccc(Cl)cc2)CC1)C1CCCCC1,-3.84% (inactive)
